{
  "source": "ChEMBL document CHEMBL3433997",
  "about": "“St. Jude Leishmania screening dataset” (2016)",
  "note": "Several values for one entry are separate records, joined by “and”; a condition that tells them apart may be missing. Equal entries are not always repeated.",
  "data": [
    {"target": "Solute carrier family 2, facilitated glucose transporter member 1 (Homo sapiens) (UniProt P11166)", "sequence (P11166 whole entry)": "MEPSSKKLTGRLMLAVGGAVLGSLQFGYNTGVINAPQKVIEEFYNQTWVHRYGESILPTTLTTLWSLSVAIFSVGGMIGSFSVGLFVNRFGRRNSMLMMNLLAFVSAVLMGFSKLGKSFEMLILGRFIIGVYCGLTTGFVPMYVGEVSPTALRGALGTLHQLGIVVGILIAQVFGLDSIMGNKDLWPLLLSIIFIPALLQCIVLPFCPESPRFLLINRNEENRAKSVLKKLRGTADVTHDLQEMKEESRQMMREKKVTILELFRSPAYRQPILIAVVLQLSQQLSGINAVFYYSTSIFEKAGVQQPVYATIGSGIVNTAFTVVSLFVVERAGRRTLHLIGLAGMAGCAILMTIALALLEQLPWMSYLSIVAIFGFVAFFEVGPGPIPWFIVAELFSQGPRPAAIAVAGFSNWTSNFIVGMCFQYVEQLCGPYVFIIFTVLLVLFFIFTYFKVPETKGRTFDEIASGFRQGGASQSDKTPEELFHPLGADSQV", "assay": "ST_JUDE_LEISH: Cytotoxicity at 2uM final concentration against transgenic Leishmania Mexicana promastigotes LmGLUT1 that are glucose transport deficient and complemented with the human glucose transporter GLUT1. Activity is measured by DNA content using SYBR green in vitro", "assay_type": "functional", "values": [
      {"compound": "COc1ccc(O)c(CN2CCN(c3cc(C)ccc3C)CC2)c1", "inhibition": "2.93%"},
      {"compound": "CCc1ccc(CN2CCC(CN(C(=O)c3ccccc3)c3ccc(Cl)cc3)CC2)cc1", "inhibition": "8.24%"},
      {"compound": "Cc1c(C(=O)N[C@@H](C)c2ccccc2)c2cc(O)c(Br)cc2n1C1CCCCC1", "inhibition": "2.84%"},
      {"compound": "CC(Cc1ccc(S(=O)(=O)N(C(C)C)C(C)C)cc1)NCC(O)c1cccc(C(F)(F)F)c1", "note": "(stereo not drawn)", "inhibition": "-0.77%"},
      {"compound": "COc1ccc(-c2ccccc2)cc1NC(=S)NC1CCC(CN2CCC(c3c[nH]c4ccccc34)CC2)CC1", "note": "(stereo not drawn)", "inhibition": "3.8% and 4.09%"},
      {"compound": "CCCCCCC(C)(C)c1cc(O)c2c(c1)OC(C)(C)c1ccncc1-2", "inhibition": "1.05%"},
      {"compound": "CC[C@H]1CN2CC[C@H]1C[C@H]2[C@H](O)c1cc(-c2ccc(Cl)c(Cl)c2)nc2ccc(OC)cc12", "inhibition": "12.6%"},
      {"compound": "CC(C)CNCc1cccc(-c2cccc(CN(C(=O)Nc3ccccc3)C3CCN(Cc4ccccc4)CC3)c2)c1", "inhibition": "1.9%"},
      {"compound": "C=C[C@H]1CN2CC[C@@H]1C[C@H]2[C@H](O)c1cc(-c2ccc(F)cc2)nc2ccc(OC)cc12", "inhibition": "6.56%"},
      {"compound": "CN1CCC(N(C)c2nccc(N3CCN(Cc4cncn4Cc4ccccc4)CC3)n2)CC1", "inhibition": "12.8%"},
      {"compound": "O=C(c1cc(C(=O)NCc2ccc(Cl)cc2)c(=O)n(Cc2ccc(Cl)cc2)c1)c1cc(Cl)ccc1O", "inhibition": "-1%"},
      {"compound": "O=C(/C=C/c1ccc(Cl)c(Cl)c1)NC1CCC(CN2CCC(c3c[nH]c4cc(C(F)(F)F)ccc34)CC2)CC1", "note": "(stereo not drawn)", "inhibition": "6.9% and 1.89%"},
      {"compound": "O=C(/C=C/c1cccs1)NC1CCC(CN2CCC(c3c[nH]c4ccccc34)CC2)CC1", "note": "(stereo not drawn)", "inhibition": "4.14%"},
      {"compound": "NCC(=O)c1cc2c(cc1N)OCCO2", "inhibition": "8.91%"},
      {"compound": "COC(=O)c1ccc(CC(C)NCC(O)c2ccc3ccc4ccccc4c3c2)cc1", "note": "(stereo not drawn)", "inhibition": "3.1%"},
      {"compound": "CN1CC=C(c2csc3ccc(NC(=O)Nc4ccc(-c5ccncc5)c(Cl)c4)cc23)CC1", "inhibition": "0.03%"},
      {"compound": "OC1(CNCc2ccccc2)CCN(CCc2c[nH]c3ccc(F)cc23)CC1", "inhibition": "4.9%"},
      {"compound": "Cc1cc2cc(CNCCc3ccccc3Br)ccc2nc1N", "inhibition": "9.09%"},
      {"compound": "Cc1[nH]c2ccccc2c1C1=CCN(CC2CC2C(=O)c2ccccc2)CC1", "note": "(stereo not drawn)", "inhibition": "10.7%"},
      {"compound": "Oc1ccc(CN2CCN(CCOC(c3ccccc3)c3ccc(Cl)cc3)CC2)cc1Cl", "note": "(stereo not drawn)", "inhibition": "5.8%"},
      {"compound": "CC(=O)N(Cc1ccccc1-c1ccc(CNCCc2ccccc2)cc1)C1CCN(Cc2ccccc2)CC1", "inhibition": "2.55%"},
      {"compound": "O=C(/C=C/c1ccc(F)c(C(F)(F)F)c1)N1CCC(CN2CCC(c3c[nH]c4ccccc34)CC2)CC1", "inhibition": "0.7%"},
      {"compound": "Cc1[nH]c2ccccc2c1C1=CCN(CCCCC2(C)C(=O)Nc3ccccc32)CC1", "note": "(stereo not drawn)", "inhibition": "2.98%"},
      {"compound": "O=C(/C=C/c1ccc(Cl)c(Cl)c1)N1CCC(CN2CCC(c3cn(CC(=O)N4CCCCC4)c4ccccc34)CC2)CC1", "inhibition": "2.63%"},
      {"compound": "O=C(C=Cc1cccc(Cl)c1Cl)NC1CCC(CN2CCC(c3c[nH]c4ccccc34)CC2)CC1", "note": "(stereo not drawn)", "inhibition": "9.75% and 1.21%"},
      {"compound": "O=C(/C=C/c1ccccc1O)NC1CCC(CN2CCC(c3c[nH]c4ccccc34)CC2)CC1", "note": "(stereo not drawn)", "inhibition": "-0.75% and -1.89%"},
      {"compound": "Cc1ccc2[nH]cc(C3CCN(CC4CCC(NC(=O)/C=C/c5ccc(Cl)c(Cl)c5)CC4)CC3)c2c1", "note": "(stereo not drawn)", "inhibition": "4.11% and 12%"},
      {"compound": "Cc1cc(-c2ncc[nH]2)ccc1-c1ccc(C(=O)N2CCc3cc4c(cc32)C2(CCN(C)CC2)CO4)cc1", "inhibition": "-2.79%"},
      {"compound": "CN1CC=C(c2c[nH]c3ccc(OCc4ccccc4)cc23)CC1", "inhibition": "16.2%"},
      {"compound": "CC[C@H]1CN2CC[C@H]1C[C@H]2[C@H](O)c1cc(N2CCC3CCCCC3C2)nc2ccc(OC)cc12", "note": "(stereo partly drawn)", "inhibition": "3.3%"},
      {"compound": "NCc1cccc(-c2cccc(CN(C(=O)Nc3ccccc3)C3CCN(Cc4ccccc4)CC3)c2)c1", "inhibition": "7.36%"},
      {"compound": "CC1(C)N=C(N)N=C(N)N1c1ccc([N+](=O)[O-])cc1", "inhibition": "9.35%"},
      {"compound": "COc1cc(C=CC(=O)N2CCC(CN3CCC(c4c[nH]c5ccccc45)CC3)CC2)cc(OC)c1", "inhibition": "2.61%"},
      {"compound": "Cc1ccc(CC(C)NCC(O)c2cccc(Br)c2)cc1", "note": "(stereo not drawn)", "inhibition": "1.02%"},
      {"compound": "N#Cc1c(F)cc(N2CCC(NCC[C@H](N)Cc3ccc(F)c(F)c3)CC2)cc1F", "inhibition": "2.18%"},
      {"compound": "O=C(NC1CCN(CC2(c3ccc(Cl)cc3)CCC2)CC1)c1cscn1", "inhibition": "1.16%"},
      {"compound": "Cc1[nH]c2ccc(O)cc2c1C1CCN(CC2CCC(NC(=O)/C=C/c3c(Cl)cccc3Cl)CC2)CC1", "note": "(stereo not drawn)", "inhibition": "1.67%"},
      {"compound": "O=C(C=Cc1ccccc1Br)NC1CCC(CN2CCC(c3c[nH]c4ccccc34)CC2)CC1", "note": "(stereo not drawn)", "inhibition": "9.4% and 3.03%"},
      {"compound": "Cc1cc(N(C)C2CCN(C)CC2)nc(Nc2ccc(Cl)cc2)n1", "inhibition": "2.63%"}
    ]},
    {"target": "Hexose transporter 1 (Plasmodium falciparum) (UniProt O97467)", "assay": "ST_JUDE_LEISH: Cytotoxicity at 2uM final concentration against transgenic Leishmania Mexicana promastigotes LmPfHT that are glucose transport deficient and complemented with the Plasmodium falciparum hexose transporter. Activity is measured by DNA content using SYBR green in vitro", "assay_type": "functional", "values": [
      {"compound": "COc1ccc(O)c(CN2CCN(c3cc(C)ccc3C)CC2)c1", "inhibition": "3%"},
      {"compound": "CCc1ccc(CN2CCC(CN(C(=O)c3ccccc3)c3ccc(Cl)cc3)CC2)cc1", "inhibition": "5.97%"},
      {"compound": "Cc1c(C(=O)N[C@@H](C)c2ccccc2)c2cc(O)c(Br)cc2n1C1CCCCC1", "inhibition": "2.43%"},
      {"compound": "CC(Cc1ccc(S(=O)(=O)N(C(C)C)C(C)C)cc1)NCC(O)c1cccc(C(F)(F)F)c1", "note": "(stereo not drawn)", "inhibition": "2.53%"},
      {"compound": "COc1ccc(-c2ccccc2)cc1NC(=S)NC1CCC(CN2CCC(c3c[nH]c4ccccc34)CC2)CC1", "note": "(stereo not drawn)", "inhibition": "2.57% and 3.78%"},
      {"compound": "CCCCCCC(C)(C)c1cc(O)c2c(c1)OC(C)(C)c1ccncc1-2", "inhibition": "0.83%"},
      {"compound": "CC[C@H]1CN2CC[C@H]1C[C@H]2[C@H](O)c1cc(-c2ccc(Cl)c(Cl)c2)nc2ccc(OC)cc12", "inhibition": "9.65%"},
      {"compound": "CC(C)CNCc1cccc(-c2cccc(CN(C(=O)Nc3ccccc3)C3CCN(Cc4ccccc4)CC3)c2)c1", "inhibition": "1.81%"},
      {"compound": "C=C[C@H]1CN2CC[C@@H]1C[C@H]2[C@H](O)c1cc(-c2ccc(F)cc2)nc2ccc(OC)cc12", "inhibition": "4.6%"},
      {"compound": "CN1CCC(N(C)c2nccc(N3CCN(Cc4cncn4Cc4ccccc4)CC3)n2)CC1", "inhibition": "12.8%"},
      {"compound": "O=C(c1cc(C(=O)NCc2ccc(Cl)cc2)c(=O)n(Cc2ccc(Cl)cc2)c1)c1cc(Cl)ccc1O", "inhibition": "-1.29%"},
      {"compound": "O=C(/C=C/c1ccc(Cl)c(Cl)c1)NC1CCC(CN2CCC(c3c[nH]c4cc(C(F)(F)F)ccc34)CC2)CC1", "note": "(stereo not drawn)", "inhibition": "4.9% and -0.14%"},
      {"compound": "O=C(/C=C/c1cccs1)NC1CCC(CN2CCC(c3c[nH]c4ccccc34)CC2)CC1", "note": "(stereo not drawn)", "inhibition": "5.22%"},
      {"compound": "NCC(=O)c1cc2c(cc1N)OCCO2", "inhibition": "9.43%"},
      {"compound": "COC(=O)c1ccc(CC(C)NCC(O)c2ccc3ccc4ccccc4c3c2)cc1", "note": "(stereo not drawn)", "inhibition": "1.22%"},
      {"compound": "CN1CC=C(c2csc3ccc(NC(=O)Nc4ccc(-c5ccncc5)c(Cl)c4)cc23)CC1", "inhibition": "-0.33%"},
      {"compound": "OC1(CNCc2ccccc2)CCN(CCc2c[nH]c3ccc(F)cc23)CC1", "inhibition": "8.31%"},
      {"compound": "Cc1cc2cc(CNCCc3ccccc3Br)ccc2nc1N", "inhibition": "1.37%"},
      {"compound": "Cc1[nH]c2ccccc2c1C1=CCN(CC2CC2C(=O)c2ccccc2)CC1", "note": "(stereo not drawn)", "inhibition": "9.13%"},
      {"compound": "Oc1ccc(CN2CCN(CCOC(c3ccccc3)c3ccc(Cl)cc3)CC2)cc1Cl", "note": "(stereo not drawn)", "inhibition": "1.85%"},
      {"compound": "CC(=O)N(Cc1ccccc1-c1ccc(CNCCc2ccccc2)cc1)C1CCN(Cc2ccccc2)CC1", "inhibition": "2.41%"},
      {"compound": "O=C(/C=C/c1ccc(F)c(C(F)(F)F)c1)N1CCC(CN2CCC(c3c[nH]c4ccccc34)CC2)CC1", "inhibition": "0.53%"},
      {"compound": "Cc1[nH]c2ccccc2c1C1=CCN(CCCCC2(C)C(=O)Nc3ccccc32)CC1", "note": "(stereo not drawn)", "inhibition": "2.07%"},
      {"compound": "O=C(/C=C/c1ccc(Cl)c(Cl)c1)N1CCC(CN2CCC(c3cn(CC(=O)N4CCCCC4)c4ccccc34)CC2)CC1", "inhibition": "2.05%"},
      {"compound": "O=C(C=Cc1cccc(Cl)c1Cl)NC1CCC(CN2CCC(c3c[nH]c4ccccc34)CC2)CC1", "note": "(stereo not drawn)", "inhibition": "23.6% and 3.22%"},
      {"compound": "O=C(/C=C/c1ccccc1O)NC1CCC(CN2CCC(c3c[nH]c4ccccc34)CC2)CC1", "note": "(stereo not drawn)", "inhibition": "0.85% and 0.08%"},
      {"compound": "Cc1ccc2[nH]cc(C3CCN(CC4CCC(NC(=O)/C=C/c5ccc(Cl)c(Cl)c5)CC4)CC3)c2c1", "note": "(stereo not drawn)", "inhibition": "3.18% and 11.1%"},
      {"compound": "Cc1cc(-c2ncc[nH]2)ccc1-c1ccc(C(=O)N2CCc3cc4c(cc32)C2(CCN(C)CC2)CO4)cc1", "inhibition": "1.74%"},
      {"compound": "CN1CC=C(c2c[nH]c3ccc(OCc4ccccc4)cc23)CC1", "inhibition": "14.4%"},
      {"compound": "CC[C@H]1CN2CC[C@H]1C[C@H]2[C@H](O)c1cc(N2CCC3CCCCC3C2)nc2ccc(OC)cc12", "note": "(stereo partly drawn)", "inhibition": "4.42%"},
      {"compound": "NCc1cccc(-c2cccc(CN(C(=O)Nc3ccccc3)C3CCN(Cc4ccccc4)CC3)c2)c1", "inhibition": "6.75%"},
      {"compound": "CC1(C)N=C(N)N=C(N)N1c1ccc([N+](=O)[O-])cc1", "inhibition": "8.47%"},
      {"compound": "COc1cc(C=CC(=O)N2CCC(CN3CCC(c4c[nH]c5ccccc45)CC3)CC2)cc(OC)c1", "inhibition": "0.72%"},
      {"compound": "Cc1ccc(CC(C)NCC(O)c2cccc(Br)c2)cc1", "note": "(stereo not drawn)", "inhibition": "-0.15%"},
      {"compound": "N#Cc1c(F)cc(N2CCC(NCC[C@H](N)Cc3ccc(F)c(F)c3)CC2)cc1F", "inhibition": "3.63%"},
      {"compound": "O=C(NC1CCN(CC2(c3ccc(Cl)cc3)CCC2)CC1)c1cscn1", "inhibition": "-2.56%"},
      {"compound": "Cc1[nH]c2ccc(O)cc2c1C1CCN(CC2CCC(NC(=O)/C=C/c3c(Cl)cccc3Cl)CC2)CC1", "note": "(stereo not drawn)", "inhibition": "0.48%"},
      {"compound": "O=C(C=Cc1ccccc1Br)NC1CCC(CN2CCC(c3c[nH]c4ccccc34)CC2)CC1", "note": "(stereo not drawn)", "inhibition": "3.62% and 2.4%"},
      {"compound": "Cc1cc(N(C)C2CCN(C)CC2)nc(Nc2ccc(Cl)cc2)n1", "inhibition": "-2.68%"}
    ]}
  ]
}
